Experimental data: ChEMBL document CHEMBL3988442, “University of Dundee, Small-Polar-MMV Screening Library” (2021)

biological target: AMP-activated protein kinase, AMPK (Homo sapiens) (UniProt P54646+O43741+P54619+Q9UGJ0+Q9Y478+Q13131+Q9UGI9); test: AMP-dependent Kinase enzyme assay. An in vitro enzyme assay that detects ADP turnover that is directly proportional to AMPK activity. This uses naive AMPK that is activated during the assay with MK-8722; assay type: functional; design: scale not given: direction of the effect not stated beside the values; conditions: 30 µM

Compared with `Cn1ncnc1NCc1ccc(Br)cc1`, `COCCC(=O)NCc1ccc(-c2ncncc2C(=O)N(C)C)cc1` is lower in Percent Effect: 6.33% for the first, -7.24% for the second.

First: CC(C)(C)NC(=O)CN1CCCNCC1
Second: CCCN1CCC(CC(=O)NCCc2nc(C)cc(C)n2)CC1
The Percent Effect of the first is lower: -0.0888% for the first, 6.07% for the second.

Going from `CC(=O)N[C@@H]1CN(C(=O)c2cccc(C(F)(F)F)c2)C[C@H]1O` to `Nc1cc(C(=O)N2CCC(Oc3cccc(C(F)(F)F)c3)CC2)ccn1`, the Percent Effect falls from 5.07% to -4.01%.

First: COc1ccsc1C(=O)NC1CCN(c2ccc(C#N)cc2)CC1
Second: CCc1ccc(CN2CCN(c3ccc(C#N)cc3)C(=O)C2)nc1
The Percent Effect of the first is higher: 13.5% for the first, 3.08% for the second.

Going from `CC(C(=O)N1CCCCC1)N1CCN(c2ncc(Cl)cn2)CC1` (stereo not given) to `CNc1nc(C(=O)N2CCCn3nc(C(=O)N4CCCC4)cc3C2)cs1`, the Percent Effect rises from -3.64% to 10.6%.

Compared with `Cc1nc(N)cc(C2(C)CCCNC2)n1` (stereo not given), `CC(C)NC(=O)C1(Cc2ccccc2-c2cncnc2)CCCNC1` (stereo not given) is higher in Percent Effect: 14.2% for the first, 18.8% for the second.

Going from `COCC1(C(=O)N[C@H]2CN(c3nnc(C)s3)C[C@@H]2C2CC2)CCC1` to `COCCCN1CCCC(c2nccn2CC2CCC2)C1` (stereo not given), the Percent Effect falls from 9.28% to 0.821%.

First: CC(C)c1nccc(CN(C)Cc2cccc(-n3cccn3)c2)n1
Second: CCN(C)Cc1cccc(CNC(=O)CSCc2ccncc2)c1
The Percent Effect of the first is higher: -3.37% for the first, -11.3% for the second.

Compared with `Cn1cccc1C(=O)N1CC[C@@]2(O)CCN(S(C)(=O)=O)C[C@H]2C1`, `O=C(Cn1ccc2ncccc2c1=O)N1CCCCC1` is lower in Percent Effect: 4.08% for the first, -2.48% for the second.

First: CN(CCSc1nncn1C(C)(C)C)c1ccccc1
Second: OC(c1cnn(-c2ccccc2)c1)C(F)(F)F (stereo not given)
The Percent Effect of the first is higher: 16.1% for the first, -6.83% for the second.

First: Cc1ccc(CNC(=O)c2ccc(=O)n(C)n2)c(OC2CCCC2)c1
Second: O=C(Cc1cccs1)NCc1ccnc(C2CCCOC2)n1 (stereo not given)
The Percent Effect of the first is higher: 12.3% for the first, 12.2% for the second.

First: CC(C)(CN1CCC2(CCOCC2)CC1)N1CCOCC1
Second: C=Cn1cc(CN2CCC(c3ncc(Cl)cc3S(C)(=O)=O)CC2)c(C)n1
The Percent Effect of the first is lower: -0.161% for the first, 13.4% for the second.

Compared with `O=C(NCC[S+]([O-])Cc1ccccc1)c1ccc2[nH]c(=O)[nH]c2c1` (stereo not given), `N#Cc1cccc(N2CCC(CO)(CCc3ccccc3)CC2)n1` is lower in Percent Effect: 13.6% for the first, 3.06% for the second.

Compared with `Fc1cccc(CN2CCC[C@H](Cn3nnc(-c4ccccn4)n3)C2)c1`, `Cc1cnc2c(C(=O)N3CCCC(OCc4ccccn4)C3)cnn2c1` (stereo not given) is lower in Percent Effect: 9.12% for the first, 4.92% for the second.

Going from `COCc1nc(C2CC2)nn1-c1ccccc1Cl` to `CN(CCCOc1ccccc1Cl)C(=O)CN1C(=O)CCNC1=O`, the Percent Effect rises from -1.23% to 7.42%.

First: CCCN(CCc1ccccn1)C(=O)CCc1cnn(C)c1
Second: O=C(NCc1ccc(OCC2CC2)nc1)C1COc2ccccc2O1 (stereo not given)
The Percent Effect of the first is higher: 4.13% for the first, -1.03% for the second.

First: Cc1nc(NC(=O)NCCCN2CCC(C(N)=O)CC2)sc1C
Second: CN1C(=O)[C@H]2CC[C@@H]1CN(C(=O)Nc1ccccc1C(F)(F)F)C2
The Percent Effect of the first is higher: 6.51% for the first, -0.892% for the second.

Going from `Cc1cc(NC(C)c2csc(C)n2)n2nc(C)c(C)c2n1` (stereo not given) to `Cc1ncsc1CCN(C)Cc1ccc(Br)o1`, the Percent Effect falls from 10% to -1.27%.

Going from `COCc1c(Br)cccc1NC(=O)N(C)CCO` to `CC(C#N)NS(=O)(=O)c1cccc(C(C)C)c1` (stereo not given), the Percent Effect rises from -5.13% to 0.482%.

First: CC1(C)CC1(C(=O)N1CC(c2cccnc2)C1)c1ccc(F)cc1 (stereo not given)
Second: O=C(c1cncc(NCC2COc3ccccc3C2)n1)N1CCCC1 (stereo not given)
The Percent Effect of the first is lower: 3.87% for the first, 8.04% for the second.
